Results with a measured potency or affinity are listed apart. Records with an inconclusive call do not appear. The source made the active and inactive calls.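 How the source made its calls: active means in every test run, a fitted half-maximal concentration for signal decrease at or below twice the highest tested concentration; inconclusive means runs disagree, flat 30 to 70% decrease, or poor fit; inactive means the rest.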

The assay in a line: miR-122 activators in hepatoma reporter cells, dose response, cell-based, Huh7 psiCHECK-miR122, Renilla luciferase, cherry-picked (AID 651956).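 Further: Renilla luciferase from a miR-122 sensor reporter so lower signal means miR-122 activation.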 As to conditions: 48 h; series mostly up to 35 µM.
Turning to `COc1ccc2c(c1)c(CCN)c(C)n2Cc1ccccc1`, the result was inactive.

On to `O=C(c1ccco1)c1cn(Cc2ccccc2Cl)c2ccccc12`, for which the molecule was classed as inactive.

Regarding `O=C1NC(=O)N(CCC2=CCCCC2)C(=O)/C1=C\c1cccs1`, the call was inactive.

As for `COc1ccc(C2SCC(=O)Nc3c2c(=O)[nH]n3C2CCCCCC2)cc1` (centres undefined), the outcome was inactive.
